Compound activity from PubChem.
Hits are enriched below; roughly 11% of the tested compounds scored in any of these assays.
PNC inhibitor = High Content Assay for Compounds that inhibit the Assembly of the Perinucleolar Compartment; PC3M PTB-GFP, PNC prevalence imaging, 16 h; hits give low values; activity change (PNC), negative = inhibition, % at 10 µM; actives 3.1% (n = 140,000); AID 2417, 2010;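 active = readout at or below -70, meaning at least 70% loss of cells showing the perinucleolar compartment, a nuclear body marking cancer cells; inconclusive = readout between -30 and a set limit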
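PC3M cells stably expressing PTB-GFP, 750–1000 cells/well, treated 16 h at 37 °C with compound (23 nl of library stock), in duplicate. After paraformaldehyde fixation and Hoechst stain, imaged at 20x; PNC prevalence scored by image analysis.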
ALDH1A1 inh = qHTS Assay for Inhibitors of Aldehyde Dehydrogenase 1 (ALDH1A1). Aldehyde dehydrogenase 1A1 (Homo sapiens), P00352. Purified ALDH1A1, NADH fluorescence, propionaldehyde substrate. Potency, µM (series often up to 75.3 µM), usual class: inhibitors. actives 7.3% (n = 220,000)
HPGD block = qHTS Assay for Inhibitors of HPGD (15-Hydroxyprostaglandin Dehydrogenase); 15-hydroxyprostaglandin dehydrogenase [NAD(+)] (Homo sapiens), P15428; purified HPGD, NADH fluorescence kinetic, PGE2 substrate; Potency, µM, usual class: inhibitors; actives 4.3% (n = 150,000); AID 894, 2007
Target sequence (P15428 whole entry, looked up): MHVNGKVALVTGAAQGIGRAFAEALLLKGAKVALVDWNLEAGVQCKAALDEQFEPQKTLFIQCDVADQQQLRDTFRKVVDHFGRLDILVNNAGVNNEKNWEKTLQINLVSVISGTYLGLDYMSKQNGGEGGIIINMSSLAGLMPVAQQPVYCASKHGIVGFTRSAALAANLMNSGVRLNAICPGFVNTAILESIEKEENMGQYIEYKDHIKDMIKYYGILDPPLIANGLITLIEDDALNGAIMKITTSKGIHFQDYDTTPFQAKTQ
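20 nM HPGD preincubated 15 min at room temperature with compound in 50 mM Tris-HCl pH 8, 0.01% Tween 20. Started with 1 mM NAD+ and 30 uM prostaglandin E2; NADH fluorescence (360/450 nm) read 5 times over 30-s intervals, last minus first.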
Of the large screens only hits and unclear results are named; the others gave an inactive call; ! = a repeat was not active. Unless noted, calls follow the shape of the dose curve; as a rule, active = well fitted inhibition curve with a large enough effect (not every such curve was filed as active); inconclusive = small, poorly fitted or top-dose-only effect, or another doubt; inactive = no such curve, though single readings can be large or run the other way.

Cc1c(C(=O)c2no[n+]([O-])c2C(=O)c2cnn(C)c2C)cnn1C	ALDH1A1 inh 0.89µM
O=C(Cn1nnc(-c2ccncc2)n1)N(C1CCCCC1)C1CCCCC1	none
COc1ccc(C(=O)CCC(C)(C)[N+](=O)[O-])cc1OC	ALDH1A1 inh 8.91µM (no result: PNC inhibitor, HPGD block)
CS(=O)(=O)N(CC(=O)NCCSCc1ccccc1)c1ccc2c(c1)OCO2	none (no result: PNC inhibitor, HPGD block)
CCOC(=O)NC(Nc1ccc(S(N)(=O)=O)cc1)(C(=O)OCC)C(F)(F)F (centres undefined)	none
COc1ccc(CCNC(=O)CN2C(=O)c3ccccc3S2(=O)=O)cc1	ALDH1A1 inh inconclusive
Cc1ccc(-n2ncc3c(=O)n(CC(=O)NCc4ccco4)cnc32)cc1C	ALDH1A1 inh inconclusive, HPGD block inconclusive
COc1ccc(NC(=O)CSc2nncn2C)cc1OC	none
CN1CCN(Cc2cn(C)nc2-c2ccccc2F)CC1c1ccccc1 (centres undefined)	none (no result: PNC inhibitor, HPGD block)
COc1ccc(CCNC(=O)C(NS(=O)(=O)c2ccc3c(c2)CCN3C(C)=O)C(C)C)cc1OC (centres undefined)	none (no result: PNC inhibitor, HPGD block)
Cc1nn(-c2ccccc2)c(Cl)c1C(=O)Nc1nnc(C2CCCCC2)s1	PNC inhibitor inconclusive, ALDH1A1 inh 4µM
CC(=O)c1ccc(NC(=S)NC(=O)c2c(Cl)c(C)nn2C)cc1	PNC inhibitor -109.0, ALDH1A1 inh inconclusive
CCOC(=O)c1[nH]ncc1CN1CCN(Cc2ccc(C)cc2)C(CCO)C1 (centres undefined)	none (no result: PNC inhibitor, HPGD block)
CS(=O)(=O)c1ccc2nc(NC(=O)CC3CCCC3)sc2c1	ALDH1A1 inh inconclusive
CCN(CC)c1ccc(/C=N/n2c(=S)[nH]nc(C)c2=O)cc1	ALDH1A1 inh inconclusive (no result: HPGD block)
Clc1ccc(COn2c(-c3ccccc3)nc3ccccc32)cc1	none
O=C(NC1=NCCCCC1)c1cccc2ccccc12	none (no result: PNC inhibitor, HPGD block)
O=C(NCCN1CCOCC1)c1cc(S(=O)(=O)NCCCN2CCCC2=O)ccc1Cl	none
c1ccc(COn2c(-c3ccccc3)nc3c2CCc2nonc2-3)cc1	ALDH1A1 inh 8.9µM (no result: HPGD block)
N#C/C(=C\c1c(N2CCCCCC2)nc2ccccn2c1=O)C(=O)NCc1ccco1	ALDH1A1 inh 13µM (no result: PNC inhibitor, HPGD block)
CCCc1c(C(=O)NNc2ccccc2OC)cnn1-c1ccccc1	ALDH1A1 inh 7.9µM (no result: PNC inhibitor, HPGD block)
O=C(/C=C/c1ccco1)NC(=S)Nc1ccccn1	ALDH1A1 inh inconclusive, HPGD block 16µM
COc1ccc(OCc2cccc(C(=O)Nc3cc(C)on3)c2)cc1	none
COC(=O)c1c(NC(=O)C2CC=CCC2C(=O)O)sc(C(N)=O)c1C (centres undefined)	ALDH1A1 inh inconclusive
NCCC[C@@H](N)C(=O)O	none (no result: PNC inhibitor)
CSCCC1NC2(C(=O)Nc3c2ccc(Cl)c3C)[C@@H]2C(=O)N(C3CCCC3)C(=O)[C@H]12 (some centres undefined)	ALDH1A1 inh inconclusive
COC(=O)C1Sc2[nH]c(=O)sc2C2c3ccccc3OC(=O)C12 (centres undefined)	ALDH1A1 inh inconclusive
CN(C)c1nc(N)nc(CSc2ncc(Cl)cc2Cl)n1	PNC inhibitor inconclusive, HPGD block 8.9µM
CCOc1ccc(C2C(C#N)=C(N)Oc3cc(C)n(CCN(C)C)c(=O)c32)cc1OCC (centres undefined)	none
CCc1ccc(CCC(=O)Nc2nccs2)o1	ALDH1A1 inh 18µM
C=CCSc1nc2c(c(=O)[nH]c(=O)n2C)n1C/C=C(/C)Cl	ALDH1A1 inh inconclusive
CCOC(=O)N1CCN(CC(=O)Nc2ccc(F)c(F)c2)CC1	none (no result: PNC inhibitor, HPGD block)
CC1(C)Cc2c(sc3c4nnnn4c4nnnn4c23)CO1	none
CCOC(=O)C1CCCN(CC(=O)NC2=Nc3ccccc3N=C(C)C2c2ccccc2)C1 (centres undefined)	ALDH1A1 inh 4.5µM
COc1ccc(CNC(NC(=O)c2ccccc2)(C(F)(F)F)C(F)(F)F)cc1	none
O=C(CC1C(=O)NC2CCCCC2N1C(=O)c1ccc(F)cc1)Nc1ccccc1 (centres undefined)	none
CCC/C(=N/NC(=O)c1ccc2c(c1)OCO2)c1cccs1	ALDH1A1 inh inconclusive, HPGD block 16µM
N#C/C(=C\c1c(N2CCCCC2)nc2ccccn2c1=O)C(=O)NC1CCS(=O)(=O)C1 (centres undefined)	ALDH1A1 inh inconclusive, HPGD block inconclusive
CCOc1ccccc1NC(=O)CSc1nnnn1Cc1ccccc1	PNC inhibitor -82
C=CC(C)n1c(Br)nc2c1c(=O)[nH]c(=O)n2C (centres undefined)	none
C[C@H](NC(=O)c1nc[nH]c1C(=O)NCCCCCNC(=O)OC(C)(C)C)C(=O)OC(C)(C)C	none (no result: PNC inhibitor, HPGD block)
CCOc1ncccc1C(=O)OCC(=O)Nc1cc(S(=O)(=O)N2CCOCC2)ccc1Cl	PNC inhibitor inconclusive (no result: HPGD block)
Cc1cccc(-n2ncc3c(N4CCC(C)CC4)ncnc32)c1	ALDH1A1 inh 14.1µM, HPGD block 28.2µM
CNC(=S)Nc1cccc(Cl)c1C	none (no result: PNC inhibitor, HPGD block)
N#Cc1cnc(SCC(=O)NNC(=O)COc2cccc3ccccc23)nc1N	PNC inhibitor inconclusive
CCNC(=O)NC(=O)C(C)OC(=O)CCCSc1nc2ccccc2s1 (centres undefined)	none
Cc1cc(C(=O)Nc2ccccc2)oc1C	ALDH1A1 inh inconclusive, HPGD block inconclusive
COCCNC(=O)c1nn2cccnc2c1Cl	HPGD block inconclusive
N#C/C(=C\c1cccnc1)C(=O)Nc1cccc(Cl)c1	none (no result: PNC inhibitor, HPGD block)
CC(C)(C)C1CCC(=NNc2ccc(S(N)(=O)=O)cc2[N+](=O)[O-])CC1 (centres undefined)	none
CCOC(=O)NC(=O)/C(C#N)=N/Nc1ccc(F)cc1	none
CCCCc1ccc(N2C(=O)[C@@H]3C(CC(N)=O)NC4(C(=O)Nc5ccc(F)cc54)[C@@H]3C2=O)cc1 (some centres undefined)	ALDH1A1 inh 14.1µM
CCC(C)NC(=S)N1CCN(C(c2ccccc2)c2ccccc2)CC1 (centres undefined)	ALDH1A1 inh inconclusive
CCOC(=O)c1nnn(-c2nonc2N)c1CN(CC)c1ccccc1	none
COCCn1c(-c2ccco2)csc1=Nc1cccnc1	ALDH1A1 inh inconclusive
CCC(=O)Nc1cccc(-c2cn3ccsc3n2)c1	PNC inhibitor inconclusive
S=c1[nH]nc(COc2ccccc2)n1/N=C/c1cccnc1	HPGD block 14µM
O=C(C1CCCO1)N1CCC(O)(c2ccccc2)CC1 (centres undefined)	PNC inhibitor inconclusive, ALDH1A1 inh inconclusive
NC(N)=N/N=C/c1cc([N+](=O)[O-])ccc1O	PNC inhibitor -115, ALDH1A1 inh inconclusive
Cc1ccc(C(=O)N/C(=C\c2ccccc2)C(=O)NCC2CCCO2)cc1 (centres undefined)	none
COCCn1c(SCC(=O)Nc2ccc(S(N)(=O)=O)cc2)nc2ccccc21	none
Cc1ccc(C)c(N2CCN(C(=O)c3ccccc3Br)CC2)c1	PNC inhibitor -80
Cc1cccc2cc(C3CC(c4ccco4)=NN3S(=O)(=O)c3ccccc3)c(Cl)nc12 (centres undefined)	PNC inhibitor -91
Cn1c(N2CCN(C(=O)NCc3ccccc3)CC2)nc2ccccc21	PNC inhibitor inconclusive, ALDH1A1 inh 4µM
O=[N+]([O-])c1ccc(O)c(/C=N/n2cnnc2)c1	ALDH1A1 inh 20µM
CN(C)c1ccc(C(=S)N2CCCCCC2)cc1	PNC inhibitor inconclusive, ALDH1A1 inh inconclusive, HPGD block 28µM
CCN1C(=O)C(CC(=O)Nc2ccc(OC)cc2)N(Cc2cccs2)C1=S (centres undefined)	none
Cc1c(Cl)cccc1NC(=S)N1CCC(C(N)=O)(N2CCCCC2)CC1	none
CC1CCN(c2ccc([N+](=O)[O-])cc2C(=O)O)CC1	none
